This passage reports inhibition results from ChEMBL document CHEMBL1961873, “Compounds: GSK PKIS; Assays: Nanosyn kinase panel” (2012).

Test [1] deals with Protein kinase C gamma type (Homo sapiens) (UniProt P05129). The settings on record: at 1 µM.
For test [2], the target named is T1, Protein kinase C iota type (Homo sapiens) (UniProt P41743).
T1 sequence (whole entry): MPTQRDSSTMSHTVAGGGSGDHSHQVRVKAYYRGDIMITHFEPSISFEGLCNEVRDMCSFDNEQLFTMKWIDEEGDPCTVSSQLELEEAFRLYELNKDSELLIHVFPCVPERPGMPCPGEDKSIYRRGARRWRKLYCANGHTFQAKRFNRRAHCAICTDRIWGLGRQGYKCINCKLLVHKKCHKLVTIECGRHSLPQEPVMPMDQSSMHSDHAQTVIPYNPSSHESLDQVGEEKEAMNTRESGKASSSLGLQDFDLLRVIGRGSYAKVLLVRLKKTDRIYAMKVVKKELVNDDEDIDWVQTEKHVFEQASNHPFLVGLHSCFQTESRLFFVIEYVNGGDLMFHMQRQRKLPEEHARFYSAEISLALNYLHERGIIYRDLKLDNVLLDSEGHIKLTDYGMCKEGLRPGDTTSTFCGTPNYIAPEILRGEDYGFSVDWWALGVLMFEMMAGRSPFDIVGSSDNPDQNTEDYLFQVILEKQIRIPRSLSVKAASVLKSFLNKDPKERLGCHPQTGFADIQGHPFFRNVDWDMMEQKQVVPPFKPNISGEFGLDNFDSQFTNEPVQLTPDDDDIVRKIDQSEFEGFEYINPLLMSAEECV
The settings on record: at 0.1 µM.

The target in test [3] is T1, Protein kinase C iota type (Homo sapiens). The settings on record: at 1 µM.
The target in test [4] is Protein kinase C theta type (Homo sapiens) (UniProt Q04759). Conditions: at 0.1 µM.
The target is the same in test [5]. Conditions: at 1 µM.
The target in test [6] is Protein kinase C beta type (Homo sapiens) (UniProt P05771). The settings on record: at 0.1 µM.
Test [7] shares this target. Conditions: at 1 µM.
Test [8] deals with T2, Serine/threonine-protein kinase D1 (Homo sapiens) (UniProt Q15139).
T2 sequence (whole entry): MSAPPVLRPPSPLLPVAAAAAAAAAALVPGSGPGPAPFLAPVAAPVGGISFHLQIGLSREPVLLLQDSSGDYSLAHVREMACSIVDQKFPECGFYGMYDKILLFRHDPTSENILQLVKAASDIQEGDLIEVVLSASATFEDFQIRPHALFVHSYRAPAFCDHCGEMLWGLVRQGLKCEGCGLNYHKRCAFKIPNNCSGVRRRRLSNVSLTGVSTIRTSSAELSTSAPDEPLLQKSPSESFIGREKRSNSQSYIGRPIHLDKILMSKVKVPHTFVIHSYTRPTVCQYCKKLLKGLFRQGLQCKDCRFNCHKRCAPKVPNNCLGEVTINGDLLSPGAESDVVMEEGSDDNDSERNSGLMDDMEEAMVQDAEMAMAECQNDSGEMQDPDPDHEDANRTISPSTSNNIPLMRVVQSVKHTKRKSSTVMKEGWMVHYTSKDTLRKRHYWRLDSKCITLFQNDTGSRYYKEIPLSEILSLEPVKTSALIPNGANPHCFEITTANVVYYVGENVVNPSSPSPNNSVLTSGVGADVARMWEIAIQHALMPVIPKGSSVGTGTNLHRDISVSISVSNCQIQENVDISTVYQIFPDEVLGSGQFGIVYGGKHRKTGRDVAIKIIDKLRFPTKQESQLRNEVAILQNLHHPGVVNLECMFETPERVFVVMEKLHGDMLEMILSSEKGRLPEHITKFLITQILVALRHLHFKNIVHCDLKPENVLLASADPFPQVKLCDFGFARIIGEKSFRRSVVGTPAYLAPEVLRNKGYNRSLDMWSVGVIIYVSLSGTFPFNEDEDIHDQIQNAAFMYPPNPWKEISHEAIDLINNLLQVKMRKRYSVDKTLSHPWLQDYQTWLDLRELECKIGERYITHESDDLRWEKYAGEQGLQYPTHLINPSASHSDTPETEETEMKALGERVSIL
The settings on record: at 0.1 µM.

Test [9] concerns the target T2, Serine/threonine-protein kinase D1 (Homo sapiens). The settings on record: at 1 µM.
For test [10], the target named is T3, Serine/threonine-protein kinase D2 (Homo sapiens) (UniProt Q9BZL6).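 Note: reported percent inhibition values are means, part of the GSK PKIS kinase panel screen.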
T3 sequence (whole entry): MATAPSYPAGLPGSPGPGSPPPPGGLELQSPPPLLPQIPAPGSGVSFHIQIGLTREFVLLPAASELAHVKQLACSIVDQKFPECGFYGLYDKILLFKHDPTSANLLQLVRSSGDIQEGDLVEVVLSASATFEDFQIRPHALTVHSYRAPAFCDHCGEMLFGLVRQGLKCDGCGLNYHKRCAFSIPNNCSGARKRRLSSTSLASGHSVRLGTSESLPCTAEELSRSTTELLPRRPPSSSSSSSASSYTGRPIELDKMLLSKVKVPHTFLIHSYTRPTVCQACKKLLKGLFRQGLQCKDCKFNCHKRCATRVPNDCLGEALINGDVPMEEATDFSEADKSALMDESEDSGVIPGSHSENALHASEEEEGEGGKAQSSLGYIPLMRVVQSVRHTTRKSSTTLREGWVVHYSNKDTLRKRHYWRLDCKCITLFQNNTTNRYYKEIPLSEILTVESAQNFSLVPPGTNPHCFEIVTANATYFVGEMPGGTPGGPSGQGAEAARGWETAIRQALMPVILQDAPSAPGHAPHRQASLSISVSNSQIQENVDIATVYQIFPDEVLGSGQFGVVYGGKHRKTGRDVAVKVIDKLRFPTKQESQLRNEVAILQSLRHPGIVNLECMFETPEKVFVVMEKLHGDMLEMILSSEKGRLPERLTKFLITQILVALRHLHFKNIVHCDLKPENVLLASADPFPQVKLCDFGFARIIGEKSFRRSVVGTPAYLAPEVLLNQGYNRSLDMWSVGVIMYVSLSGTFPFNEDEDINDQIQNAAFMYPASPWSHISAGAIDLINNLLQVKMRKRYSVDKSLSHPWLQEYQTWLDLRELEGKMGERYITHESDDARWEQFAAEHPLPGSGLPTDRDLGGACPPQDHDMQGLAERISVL
The settings on record: at 0.1 µM.

Protein kinase C beta type (Homo sapiens), sequence (P05771 2-671 limits assumed): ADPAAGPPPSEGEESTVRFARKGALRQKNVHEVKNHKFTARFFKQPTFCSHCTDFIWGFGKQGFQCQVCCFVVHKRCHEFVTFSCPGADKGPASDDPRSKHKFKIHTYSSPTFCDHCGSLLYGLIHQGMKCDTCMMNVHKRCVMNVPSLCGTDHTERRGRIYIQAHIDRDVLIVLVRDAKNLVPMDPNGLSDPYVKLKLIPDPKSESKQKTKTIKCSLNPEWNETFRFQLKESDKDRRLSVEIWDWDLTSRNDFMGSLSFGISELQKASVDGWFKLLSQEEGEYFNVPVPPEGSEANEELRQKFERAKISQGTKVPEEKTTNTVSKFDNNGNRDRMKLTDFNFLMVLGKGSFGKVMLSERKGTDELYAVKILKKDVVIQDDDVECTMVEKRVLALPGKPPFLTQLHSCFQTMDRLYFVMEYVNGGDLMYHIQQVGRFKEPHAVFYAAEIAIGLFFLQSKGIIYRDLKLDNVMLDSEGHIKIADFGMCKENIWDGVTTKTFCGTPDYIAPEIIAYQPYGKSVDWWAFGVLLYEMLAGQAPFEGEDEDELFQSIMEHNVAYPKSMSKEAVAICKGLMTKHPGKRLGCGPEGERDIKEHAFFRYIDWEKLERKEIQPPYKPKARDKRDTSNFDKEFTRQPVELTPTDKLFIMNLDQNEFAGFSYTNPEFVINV
Protein kinase C theta type (Homo sapiens), sequence (Q04759 whole entry, looked up): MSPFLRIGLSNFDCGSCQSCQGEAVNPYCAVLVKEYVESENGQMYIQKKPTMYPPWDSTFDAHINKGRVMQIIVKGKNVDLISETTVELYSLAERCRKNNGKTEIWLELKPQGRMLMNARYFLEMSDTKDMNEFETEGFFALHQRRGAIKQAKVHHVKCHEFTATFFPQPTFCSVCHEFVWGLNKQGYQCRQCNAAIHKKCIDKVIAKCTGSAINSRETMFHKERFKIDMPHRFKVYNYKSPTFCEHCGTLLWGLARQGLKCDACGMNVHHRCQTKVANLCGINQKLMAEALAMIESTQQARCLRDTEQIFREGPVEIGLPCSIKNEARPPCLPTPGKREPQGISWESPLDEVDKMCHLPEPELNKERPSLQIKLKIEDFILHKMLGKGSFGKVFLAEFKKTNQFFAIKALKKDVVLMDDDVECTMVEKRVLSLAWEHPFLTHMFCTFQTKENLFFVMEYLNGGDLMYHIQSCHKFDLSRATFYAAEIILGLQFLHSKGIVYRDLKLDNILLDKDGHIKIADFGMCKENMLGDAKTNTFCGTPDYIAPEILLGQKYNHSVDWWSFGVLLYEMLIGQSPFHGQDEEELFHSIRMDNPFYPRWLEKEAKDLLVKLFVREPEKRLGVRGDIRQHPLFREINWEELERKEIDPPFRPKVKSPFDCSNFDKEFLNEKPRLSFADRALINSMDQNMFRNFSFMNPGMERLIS

By inhibition is commonly meant the drop in the measured response relative to a control, in per cent. `NC(=O)c1sc(-n2cnc3cc(C(F)(F)F)ccc32)cc1OCc1ccccc1Br`: the inhibition was found to be 2.52% in test [1]; 0.97% in test [2]; 0.63% in test [3]; 0.18% in test [4]; 0.55% in test [5]; 0.4% in test [6]. Further, the inhibition turned out to be 0.57% in test [7], 1.33% in test [8], 1.94% in test [9] and 1.96% in [10].

As for `CCn1c(-c2nonc2N)nc2c(C#CC(C)(C)O)ncc(OCC3CCNCC3)c21`, the inhibition in test [1] is 39.9%; in test [2] it was -0.7%; in test [3], 13.5%; in test [4], 21.5%; in [5], 65.5%; in test [6], 8.97%. Further, the inhibition in [7] is 37.6%; in [8], -0.45%; in [9], 6.01%; in test [10] it was -0.27%.

Regarding `COc1cccc(COc2cc(-n3cnc4ccccc43)sc2C(N)=O)c1`, the inhibition in test [1] is 3.94%; in test [2] it was -0.74%; in [3], -0.85%; in test [4] it was 1.23%; in test [5], 1.18%; in test [6], 0.72%. The inhibition in test [7] was found to be 1.77%; in [8] it was 0.37%; in test [9], 1.82%; in [10], 1.64%.

Take `COc1cc2c(cc1Nc1nc(Nc3ccsc3C(N)=O)c3cc[nH]c3n1)N(C(=O)CN(C)C)CCC2`: the inhibition in [2] is -0.4%; in test [3] it was -0.5%; in [4], 4.39%; in [5] it was 10.2%; in [6] it was -1.27%; in [7], 2.49%. The values for the inhibition in [8], in test [9] and in test [10] were 3.95%, 19.8% and 12.2%, respectively.

As to `Nc1nonc1-c1nc2cnccc2n1C1CCCCC1`, the inhibition was 49% in test [1]; -0.01% in test [2]; 4.76% in test [3]; 10.3% in [4]; 55.2% in test [5]; 6.66% in [6]. For the same molecule, the inhibition is 33.7% in test [7], -0.73% in test [8], 2.75% in test [9] and -1.07% in [10].

In the case of `CCn1c(-c2nonc2N)nc2c(C#CCN)ncc(OCCCN)c21`, the inhibition in test [1] was 4.01%; in test [2] it was 2.51%; in [3], 16.5%; in [4], 6.73%; in test [5], 38.6%; in test [6] it was 4.07%. The inhibition in test [7] is 12%; in test [8], -1.16%; in test [9], -3.02%; in test [10] it was -2.14%.

For the molecule `NS(=O)(=O)c1ccc(-c2ccc3c(NC(=O)C4CC4)n[nH]c3c2)cc1`, the inhibition in [1] was 0.37%; in test [2], 1.06%; in test [3] it was 3.22%; in test [4], 1.13%; in test [5] it was -0.43%; in test [6], 0.67%. In addition, the inhibition was determined as 1.78% in test [7], 1.17% in [8], 1.47% in test [9] and 1.52% in test [10].

For `CCn1c(-c2nonc2N)nc2c(C#CC(C)(C)O)ncc(OC[C@@H]3CCCN3)c21`, the inhibition in test [1] worked out at 44.6%; in test [2], 0.62%; in test [3] it was 11.4%; in [4] it was 30%; in test [5], 72.3%; in test [6] it was 7.63%. In addition, the inhibition in test [7] came to 37.1%; in [8], 2.68%; in test [9], 19.2%; in test [10], 4.02%.

Regarding `CCn1c(-c2nonc2N)nc2c(C#CC(C)(C)O)nc(O[C@@H](CN)c3ccccc3)cc21`, the inhibition in test [1] is 81.1%; in test [2], 3.68%; in test [3], 26.4%; in [4] it was 73.5%; in test [5], 84.8%; in [6], 49.2%. The inhibition in test [7] worked out at 80.5%; in [8], 8.23%; in [9] it was 61.6%; in test [10] it was 9.02%.

For the molecule `Cc1cc(-c2ccco2)cc(C)c1/C=C/c1cncc(-c2nn[nH]n2)c1`, the inhibition in [1] is 1.85%; in test [2], 0.32%; in test [3], -0.83%; in [4], 0.29%; in [5], -0.04%; in test [6], -0.04%. The inhibition in test [7] was -0.06%; in test [8], 0.58%; in test [9], 2.09%; in test [10], 0.97%.

`NS(=O)(=O)c1ccc(N/C=C2\C(=O)Nc3ccc4ncsc4c32)cc1`: the inhibition in [1] turned out to be 5.52%; in test [2] it was 1.93%; in test [3], 2.78%; in [4] it was 3.02%; in [5], 6.57%; in test [6] it was 1.34%. The inhibition in test [7] came to 3.28%; in [8], 22.4%; in test [9], 67.3%; in [10], 16.3%.

As for `Fc1ccc(-c2ncn(C3CCNCC3)c2-c2ccnc(Oc3ccccc3)n2)cc1`, the inhibition in [1] was 2.28%; in test [2] it was 0.81%; in test [3], 1.84%; in test [4], 1.21%; in [5], 1.59%; in test [6], 1.22%. Moreover, the inhibition in [7] was 5.65%; in test [8], -1.04%; in [9], 0.79%; in test [10] it was -1.14%.

Take `COc1cccc(-n2ncc3c(N/N=C/c4ccncc4)ncnc32)c1`: the inhibition worked out at 7.85% in test [1]; 3.39% in [2]; 13.1% in test [3]; 2.97% in [4]; 5.71% in test [5]; 2.37% in [6]. In addition, the inhibition in [7] worked out at 9.57%; in test [8], 4.37%; in [9], 10.1%; in test [10] it was 4.75%.

With `COc1cc(C=NNc2ncnc3c2cnn3Cc2ccccc2)ccc1O`, the inhibition in test [1] is 2.96%; in [2] it was -1.06%; in [3], -0.54%; in [4] it was -1.05%; in [5] it was 1.99%; in test [6] it was -1.09%. Moreover, the inhibition is 1.44% in test [7], -4.01% in [8], -1.69% in test [9] and -3.31% in test [10].
